# Screening data deposited in PubChem BioAssay by National Center for Advancing Translational Sciences (NCATS).
# GALC G270D act – A Novel Cell-Based Assay to Identify Small Molecules for B -Galactocerebrosidase; P54803; 145M-Twi-hGALC-G270D cells (Twitcher mouse brain line with human GALC G270D), HMU-beta-Gal fluorescence, 48 h; Potency, µM (highest dose often 57.5 µM), usual class: activators; 45,000 tested, 0.1% active; further: potency means the concentration at half of the fitted maximal effect; 0% is about no effect; nearly all actives have a fitted effect of over 65% in size
#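 Brain-derived Twitcher mouse 145M-Twi cells stably expressing human GALC-G270D or wild-type GALC, treated live, then residual GALC activity read by fluorescence of HMU-b-Gal substrate (0.1 mM final) in citrate-phosphate buffer pH 5.2 with sodium taurocholate. Signal increase indicates enhancement.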
# B2AR arrestin ag – qHTS assay of beta-arrestin-biased ligands of beta2-adrenergic receptor: NCGC Sytravon Library Screen; Beta-2 adrenergic receptor (Homo sapiens), P07550; HTLA Tango cells, beta-arrestin recruitment, luciferase luminescence, 18 h; Potency, µM (doses to about 46.1 µM), actives largely listed as activators; 44,000 tested, under 10 active; AID 1347077, 2019;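 further: potency means the concentration at half of the fitted maximal effect; 0% = DMSO and full agonism = EC100 isoproterenol or metaproterenol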
#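 Ligand-induced beta-arrestin recruitment to recombinant beta2-AR is measured via a tTA-driven luciferase reporter in Tango cells after 18 hr compound exposure at 37 degrees C. Concentrations span up to 46 microM.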
# GALK inhibitor – qHTS Assay for Inhibitors of Human Galactokinase (GALK): NCGC Sytravon Library Screen; AID 1347072, 2019; Potency, µM (top dose mostly 57.5 µM), inactives show top-dose activity, negative = inhibition, hits mostly inhibitors; recombinant GALK, Kinase-Glo ATP luminescence, 1 h; 44,000 tested, under 10 active;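 further: plate controls were full GALK reaction for no effect and reaction lacking GALK for full effect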
#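 Human GALK (5 nM) was incubated with 35 uM ATP and 100 uM galactose in 20 mM HEPES pH 8.0 with MgCl2, NaCl, DTT and BSA for 1 h at room temperature. Remaining ATP was measured by Kinase-Glo Plus luminescence.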
# GPR32 ag – qHTS for Agonists of Human Resolvin D1 Receptor DRV1; AID 1346428, 2018; CHO-K1 GPR32 beta-arrestin PathHunter luminescence, 90 min; zero percent set by DMSO-only wells; activation, % at 76.9 µM; Probable G-protein coupled receptor 32 (Homo sapiens), O75388; 48,000 tested, 2.5% active;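 active means activation of at least 60% and not above a set upper limit, about 1 call in 100 departs from these limits; inconclusive means activation of 40% to 60%, or above that upper limit; inactive means activation under 40%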; further: 0% is about no effect
#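 Using DMSO wells as EC0, agonist-induced signal was taken as chemiluminescence from beta-Gal reconstituted upon beta-arrestin recruitment to GPR32 in CHO-K1 cells after 90 min compound treatment.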
# NTMT1 inh – Primary qHTS for Inhibitors of N-terminal methyltransferase 1 (NTMT1): MTaseGlo Assay; N-terminal Xaa-Pro-Lys N-methyltransferase 1 (Homo sapiens), Q9BV86; NTMT1 MTase-Glo SAH luminescence, purified enzyme; Potency, µM (highest dose often 114 µM), without a hit: at the top dose activity change, negative = inhibition, usual class: inhibitors; 59,000 tested, 2.5% active;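 further: potency means the concentration at half of the fitted maximal effect; plate controls were DMSO vehicle for no effect and no enzyme for full effect; nearly all actives have a fitted effect of over 65% in size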
# Target sequence (Q9BV86 whole entry, looked up): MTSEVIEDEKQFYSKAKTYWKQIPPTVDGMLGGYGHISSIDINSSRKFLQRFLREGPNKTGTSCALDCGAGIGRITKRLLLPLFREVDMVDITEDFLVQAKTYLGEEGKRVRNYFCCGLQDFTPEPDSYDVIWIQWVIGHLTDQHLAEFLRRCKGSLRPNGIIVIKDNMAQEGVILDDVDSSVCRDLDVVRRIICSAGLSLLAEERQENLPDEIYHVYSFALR
# CLK4 KinaseGlo – Confirmation Assay for Inhibitors of CDC-like Kinase 4 (Kinase-Glo Assay): SAR round 2 | shares compounds with NTMT1 inh | recombinant Clk4, Kinase-Glo ATP luminescence, 4.5 h | Potency, µM (highest dose often 76.9 µM), for the others: top-dose activity, negative = inhibition, hits mostly inhibitors | 90 tested, 90% active | AID 493204, 2011
# Sfp PPTase inh – qHTS Assay for Inhibitos of Bacillus subtilis Sfp phosphopantetheinyl transferase (PPTase): Chemistry Optimization Followup | purified Sfp PPTase enzyme activity, qHTS | Potency, µM (top dose mostly 114 µM), for inactives: top-dose activity change, negative = inhibition, actives largely listed as inhibitors | 230 tested, 78% active | shares compounds with NTMT1 inh
# HM489 growth – qHTS for Inhibitos of Bacillus subtilis Sfp phosphopantetheinyl transferase (PPTase): Chemistry Optimization Followup in B. Subtilis HM489 | 220 tested, 50% active | shares compounds with NTMT1 inh | B. subtilis HM489 (acpS-) growth, BacTiter-Glo, 5 h | AID 540353, 2011 | Potency, µM (doses to about 114 µM), for inactives: at the highest dose activity change, negative = inhibition, most hits filed as inhibitors
# Sfp gel opt – Gel-Based Assay for Inhibitos of Bacillus subtilis Sfp phosphopantetheinyl transferase (PPTase): Chemistry Optimization Followup; shares compounds with NTMT1 inh; purified Sfp PPTase, gel-based product detection; Potency, µM (titrated, usually from 250 µM), inactives show at the top dose activity change, negative = inhibition, usual class: inhibitors; 220 tested, 54% active; AID 540355, 2011
# Sfp SAR2 – qHTS Assay for Inhibitors of Bacillus subtilis Sfp phosphopantetheinyl transferase (PPTase): SAR Round 2 | purified Sfp enzyme, PPTase activity, qHTS | 230 tested, 87% active | shares compounds with NTMT1 inh | AID 602370, 2012 | Potency, µM (titrated, usually from 57.1 µM), without a hit: top-dose activity change, negative = inhibition, most hits filed as inhibitors
# HSD17B4 counter – Extended Characterization of HPGD Inhibitors: Counterscreen Against HSD17b4; shares compounds with NTMT1 inh; 230 tested, 10% active; Potency, µM (doses to about 57.1 µM), without a hit: at the highest dose activity change, negative = inhibition, hits mostly inhibitors; purified HSD17B4, estradiol/NAD+, NADH fluorescence
# ALDH1A1 inh – Extended Characterization of HPGD Inhibitors: Counterscreen Against ALDH1A1; shares compounds with NTMT1 inh; recombinant ALDH1A1, NADH fluorescence, propionaldehyde/NAD+; Potency, µM (titrated, usually from 57.1 µM), for the others: top-dose activity change, negative = inhibition, hits mostly inhibitors; 230 tested, 93% active
# NNMT inh – Counterscreen qHTS for Inhibitors of N-terminal methyltransferase 1 (NTMT1): NNMT MTaseGlo assay; shares compounds with NTMT1 inh; NNMT MTase-Glo luminescence, SAH detection; Potency, µM (highest dose often 57.1 µM), without a hit: at the highest dose activity, negative = inhibition, hits mostly inhibitors; 120 tested, 10% active; AID 1645878, 2021
# Target sequence (P40261 whole entry, looked up): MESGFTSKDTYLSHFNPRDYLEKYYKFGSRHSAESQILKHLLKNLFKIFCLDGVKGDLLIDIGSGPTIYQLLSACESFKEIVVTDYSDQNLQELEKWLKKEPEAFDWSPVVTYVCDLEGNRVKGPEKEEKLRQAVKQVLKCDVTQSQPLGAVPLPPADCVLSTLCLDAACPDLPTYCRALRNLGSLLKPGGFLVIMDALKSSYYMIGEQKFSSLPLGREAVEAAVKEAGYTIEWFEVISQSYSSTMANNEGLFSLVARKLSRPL
# * hit, by the source's call; i = inactive; ? = inconclusive; · = no result given; ! = not confirmed by another sample; [ ] = dose if it differs, or a comment. Most compounds without a hit are left out; they make up all but 3.6% or so of the library. Unless noted, the call rests on the fitted dose curve; in most records, active means well fitted curve in the direction sought with a large enough effect; inconclusive means small, poorly fitted or top-dose-only effect, or another doubt; inactive means no such curve, though single readings can be large; an effect the other way counts as inactive or inconclusive.
SMILES,GALC G270D act,B2AR arrestin ag,GALK inhibitor,GPR32 ag,NTMT1 inh,others
CC(=O)Nc1ccc(NC(=O)c2cnn3c(C)cc(C)nc23)cc1,·,·,·,·,-16%,
Cc1ccc(S(=O)(=O)Nc2ccc(C(=O)Nc3ncc(-c4ccccc4)s3)cc2)cc1,·,·,·,·,7%,
Cc1ccnc(NC(=S)N2CCN(c3cccc(C(F)(F)F)n3)CC2)c1,·,·,·,·,?,Sfp PPTase inh=1.5µM*;HM489 growth=30µM*;Sfp gel opt=7.9µM*;Sfp SAR2=0.73µM*;HSD17B4 counter=-26%;ALDH1A1 inh=22µM*
OC[C@H]1O[C@@H](Oc2cc(O)cc(-c3cc4ccc(O[C@@H]5O[C@H](CO)[C@@H](O)[C@H](O)[C@H]5O)cc4o3)c2)[C@H](O)[C@@H](O)[C@@H]1O,·,·,·,·,6%[29.8 µM],
Cc1noc(C)c1-c1ccc2ncnc(NCc3ccc(C(F)(F)F)o3)c2c1,·,·,·,·,6%[57.5 µM],
Clc1ccc(Nc2nnc(Cc3ccncc3)c3ccccc23)cc1,i,·,·,72*,89µM*!,NNMT inh=?
